Compounds without any hit were thinned out: in the full panel of roughly 83,000, 20% have a hit.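 48-hour exposure, single concentration, 96-well plates; percent growth endpoint where 0 means no net growth. Active: below 10.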 Values without a mark were called inactive. Calls of active or inactive are those of the source.
Experiments:
Test in all cases: NCI-60 one-dose screen, 48 h (100 = growth as untreated, 0 = no growth, -100 = all killed)
Settings in all cases: 10 µM unless noted
DU-145 prostate = system: DU-145 prostate
K-562 leukemia = system: K-562 leukemia
MALME-3M melanoma = system: MALME-3M melanoma
MDA-MB-231 breast = system: MDA-MB-231 breast
RXF 393 renal = system: RXF 393 renal
SF-268 CNS = system: SF-268 CNS
SF-295 CNS = system: SF-295 CNS
SF-539 CNS = system: SF-539 CNS
UACC-257 melanoma = system: UACC-257 melanoma
M14 melanoma = system: M14 melanoma

| Structure (SMILES) | growth (DU-145 prostate) | growth (K-562 leukemia) | growth (MALME-3M melanoma) | growth (MDA-MB-231 breast) | growth (RXF 393 renal) | growth (SF-268 CNS) | growth (SF-295 CNS) | growth (SF-539 CNS) | growth (UACC-257 melanoma) | growth (M14 melanoma) |
| --- | --- | --- | --- | --- | --- | --- | --- | --- | --- | --- |
| Cn1cc(-c2cc(N)n3nc(-c4c[nH]c5ccccc45)cc3n2)c2cccnc21 | 38.2% | 6.08% (active) | -27.3% (active) | -9.34% (active) | 29.6% | 81.6% | -4.84% (active) | -81.5% (active) | 92.3% | -48.1% (active) |
| N/C(=N\c1nc2ccccc2s1)NC(=O)Nc1c(Cl)cccc1Cl | 55.1% | 19.6% | 44% | 28.9% | 80.8% | 42.2% | 28.2% | 30.8% | 75.4% | 21.8% |
| O=C(COc1ccc(NC(=O)Nc2ccccc2)cc1)N=Nc1c(O)[nH]c2ccc([N+](=O)[O-])cc12 | 33.9% | 10.5% | -62.7% (active) | -42.3% (active) | 33.5% | 46.7% | 70.3% | -70.5% (active) | 27.3% | 8.59% (active) |
| CCN1C(=O)/C(=N\N=C(/C)c2ccc3c(c2)Nc2ccccc2S3)c2cc(Cl)ccc21 | 71.8% | 38.2% | 35.9% | 66.8% | 65.9% | 43.8% | 43.2% | 73.3% | 25.7% | 67.5% |
| Cc1ccccc1[C@H]1C(C(=O)c2ccc(Cl)cc2)C2(N[C@@H]1c1ccccc1)C(=O)Nc1ccccc12 (stereo not given in full) | -34.4% (active) | -21% (active) | -64.7% (active) | -60.4% (active) | -66% (active) | -12.5% (active) | -19% (active) | -69.5% (active) | -16.4% (active) | -77.9% (active) |
| CC(C)C(C(=O)O)n1c(O)c(/C=C2/C=c3cc4c(cc3=NC2=O)OCO4)sc1=S (stereo not given) | 115% | 109% | 98.4% | 99.2% | 116% | 111% | 102% | 104% | 107% | 103% |
| C#CCOc1cc(N(CC)CC)ccc1C(C(=O)NC(C)(C)C)N(C(=O)C1CCc2cc(F)ccc2O1)c1cc(C)cc(C)c1 (stereo not given) | 58.1% | 16.4% | 59.4% | 46.7% | 42.9% | 38.2% | 33.5% | 53.5% | 42.5% | 39.9% |
| Cc1cc2nc3c4ccccc4n(CC4=NCCN4)c3nc2cc1C | 2.14% (active) | -13.1% (active) | -92.7% (active) | -43.2% (active) | -67.2% (active) | 40.7% | -74.8% (active) | -94.2% (active) | -44.4% (active) | -79.2% (active) |
| O=C(COc1ccc2c(c1)CCCC(=O)N2)NCc1ccccc1 | 113% | 43.4% | 95.6% | 82.4% | 93.2% | 97.5% | 90.8% | 87.3% | 98% | 83% |
| C=C1CCC2C3(C)COC(c4ccco4)OC3CCC2(C)C1CC(Sc1ccccc1)C1=CCOC1=O (stereo not given) | 78.4% | 18.5% | 94.9% | 78.5% | 96.5% | 91.5% | 76.1% | 48.3% | 54.1% | 61.6% |
| CCN(CC)c1ccnc(CNCCSC(c2ccccc2)(c2ccccc2)c2ccc(C)cc2)c1 | -59.7% (active) | -45.1% (active) | -93.1% (active) | -97.7% (active) | -87.5% (active) | -55.8% (active) | -97% (active) | -97.5% (active) | -90.1% (active) | -87.2% (active) |
| N/N=C(\N)c1c(N)nc(=S)[nH]c1-c1ccc(Cl)cc1Cl | 120% | 105% | 92.3% | 94.9% | 115% | 108% | 94.5% | 94.6% | 108% | 107% |
| CN(C)CCn1c2ccccc2c2nc3cc4ccccc4cc3nc21 | -30% (active) | 2.68% (active) | -87.3% (active) | 9% (active) | -42.9% (active) | 46.2% | -67.6% (active) | -72.2% (active) | 18.1% | -63.3% (active) |
| COc1ccc2[nH]c(O)c(N=NC(=O)COc3ccc(NC(=O)Nc4ccccc4)cc3)c2c1 | 72.5% | 46.3% | 13.9% | 12.9% | 39% | 41.8% | 41.7% | -22.7% (active) | 63.9% | 41.7% |
| COc1cc2c(c(OC)c1OC)C(=O)CC(c1cccc(NC(=O)c3cc(NC(=O)[C@H](CO)NC(=O)OC(C)(C)C)ccc3Cl)c1)O2 (stereo not given in full) | 27.5% | 12.7% | 43.2% | 6.43% (active) | 46.8% | 45.4% | 37% | 37% | 26.9% | 22.5% |
| Cc1ccc([C@H]2C(C(=O)c3ccc(Cl)cc3)C3(N[C@@H]2c2ccccc2)C(=O)Nc2ccccc23)cc1 (stereo not given in full) | 80.2% | 11.8% | 20.5% | 27.2% | 19% | 61.1% | 42.6% | 83.9% | 26.9% | 28.7% |
| COc1ccc(C(SCCNCc2cc(N(C)C)ccn2)(c2ccccc2)c2ccccc2)cc1 | 7.05% (active) | -28.5% (active) | -91.4% (active) | -33.4% (active) | -21.4% (active) | 22.1% | -58.8% (active) | -93% (active) | -20.9% (active) | -46.3% (active) |
| CC(C)(C)OC(=O)/C=C/c1cccc2c1C(=O)NC(C)(c1cc3cc(Cl)ccc3oc1=O)N2 (stereo not given) | 61.1% | 17.1% | 51.2% | 67.1% | 10.2% | 51.4% | 24.9% | 66.7% | 41.7% | 49.3% |
| Cn1cc(-c2cc(N)n3nc(-c4cn(C)c5ncc(Br)cc45)cc3n2)c2cc(Br)cnc21 | 5.43% (active) | -41.6% (active) | -66.6% (active) | 6.75% (active) | 23.1% | 50% | -63.5% (active) | -83.4% (active) | 60.3% | -64.7% (active) |
| CCN1C(=O)N(CC)C2NNC(Sc3c(C(=O)O)c4ccccc4n(C4CCCC4)c3=O)=NC21 (stereo not given) | 2.94% (active) | 13.9% | 72.4% | 12.3% | 50.2% | 39.2% | 8% (active) | -24.7% (active) | 58.7% | -7.72% (active) |
| COc1cc2c(c(OC)c1OC)C(=O)CC(c1cccc(NC(=O)c3cc([N+](=O)[O-])ccc3Cl)c1)O2 (stereo not given) | 5.58% (active) | 19.5% | 51.9% | 6.08% (active) | -6.08% (active) | 42.2% | 49.8% | 22.2% | 39.9% | 0.0604% (active) |
| CCOC(=O)COc1c(OC)c(OC)cc2oc(-c3cccc(C(=O)Nc4ccc(Cl)cc4)c3)cc(=O)c12 | 64% | 23.2% | 52% | 50.7% | 75.6% | 56.1% | 38.2% | 59.8% | 77.2% | 33.9% |
| O=C(c1ccccc1)c1ccc2nc(-c3cccc(Cl)c3)[nH]c2c1 | 115% | 98.1% | 111% | 102% | 115% | 106% | 116% | 94.9% | 100% | 108% |
| COc1cc(/C=C/C(=O)c2ccc(C)cc2)ccc1Oc1nc(Nc2ccc(F)cc2)nc(N(C)C)n1 | 50.1% | 26.8% | 69% | 31.2% | 47.8% | 47.1% | 30% | -31.9% (active) | 41.3% | 56.9% |

Reference: PubChem BioAssay (NCI)
